Bioassay records (PubChem)
Sampled rows, rich in hits. Any-hit rate of the full collection: about 1.3%.
BRCA1 expr up: activators of BRCA1 expression; actives 1.1% (n = 380,000); MCF7-BRCA1-FFLuc reporter, luminescence, 48 h; response scale: scaled: vehicle 0%, 10 µM genistein 100%; Potency, µM (titrated, usually from 46.1 µM), usual class: activators; note: nearly all actives have a fitted effect of over 80% in size
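MCF7-BRCA1-FFLuc, 2000 cells/well; 2 h attach, 37 °C/5% CO2; compound 48 h; luciferase substrate 15 min; luminescence end-point. Norm. to genistein 10 microM max activation and DMSO; concentration-response curves fitted.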
EPAC1 ag: agonists of human EPAC1; O95398; EPAC1 agonist qHTS, biochemical assay; response scale: 100% = response to 6.5 mM cAMP; Potency, µM (series often up to 154 µM), most hits filed as activators; actives 0.073% (n = 360,000); AID 720707; note: nearly all actives have a fitted effect of over 60% in size
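Compounds were pinned as a concentration titration into mixtures of EPAC1 (100 nM), BODIPY-GDP-loaded Rap1B (250 nM) and GDP (50 uM). After 5 min at room temperature, fluorescence was followed for 30 min; activity was scaled to 6.5 mM cAMP.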
RGS4 inh: inhibitors of human regulator of G protein signaling 4 | P49798 | Transcreener GDP fluorescence polarization, RGS4-accelerated GTP hydrolysis | actives 0.039% (n = 390,000) | Potency, µM (series often up to 114 µM), hits mostly inhibitors; note: nearly all actives have a fitted effect of over 75% in size
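MLSMR compounds (23 nl, pin-transferred) preincubated 10 min at room temperature with a 500nM (2x) first reagent, then RGS4 at 900nM (2x) plus Transcreener GDP mix added; fluorescence polarization (620/688 nm) read before and after 90 min at 30 °C.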
EPAC1 antag: antagonists of human EPAC1 | EPAC1 GEF assay, Rap1b-BODIPY-GDP exchange fluorescence | Potency, µM (doses to about 115 µM), actives largely listed as inhibitors | actives 0.14% (n = 360,000) | AID 720709; note: nearly all actives have a fitted effect of over 50% in size
EPAC2 ag: activates human EPAC2 exchange factor. Potency, µM (series often up to 154 µM), most hits filed as activators. Q8WZA2. actives 0.079% (n = 360,000). EPAC2 activation, biochemical qHTS; response scale: 100% = 6.5 mM cAMP response; note: nearly all actives have a fitted effect of over 50% in size
Target sequence (Q8WZA2 whole entry, looked up): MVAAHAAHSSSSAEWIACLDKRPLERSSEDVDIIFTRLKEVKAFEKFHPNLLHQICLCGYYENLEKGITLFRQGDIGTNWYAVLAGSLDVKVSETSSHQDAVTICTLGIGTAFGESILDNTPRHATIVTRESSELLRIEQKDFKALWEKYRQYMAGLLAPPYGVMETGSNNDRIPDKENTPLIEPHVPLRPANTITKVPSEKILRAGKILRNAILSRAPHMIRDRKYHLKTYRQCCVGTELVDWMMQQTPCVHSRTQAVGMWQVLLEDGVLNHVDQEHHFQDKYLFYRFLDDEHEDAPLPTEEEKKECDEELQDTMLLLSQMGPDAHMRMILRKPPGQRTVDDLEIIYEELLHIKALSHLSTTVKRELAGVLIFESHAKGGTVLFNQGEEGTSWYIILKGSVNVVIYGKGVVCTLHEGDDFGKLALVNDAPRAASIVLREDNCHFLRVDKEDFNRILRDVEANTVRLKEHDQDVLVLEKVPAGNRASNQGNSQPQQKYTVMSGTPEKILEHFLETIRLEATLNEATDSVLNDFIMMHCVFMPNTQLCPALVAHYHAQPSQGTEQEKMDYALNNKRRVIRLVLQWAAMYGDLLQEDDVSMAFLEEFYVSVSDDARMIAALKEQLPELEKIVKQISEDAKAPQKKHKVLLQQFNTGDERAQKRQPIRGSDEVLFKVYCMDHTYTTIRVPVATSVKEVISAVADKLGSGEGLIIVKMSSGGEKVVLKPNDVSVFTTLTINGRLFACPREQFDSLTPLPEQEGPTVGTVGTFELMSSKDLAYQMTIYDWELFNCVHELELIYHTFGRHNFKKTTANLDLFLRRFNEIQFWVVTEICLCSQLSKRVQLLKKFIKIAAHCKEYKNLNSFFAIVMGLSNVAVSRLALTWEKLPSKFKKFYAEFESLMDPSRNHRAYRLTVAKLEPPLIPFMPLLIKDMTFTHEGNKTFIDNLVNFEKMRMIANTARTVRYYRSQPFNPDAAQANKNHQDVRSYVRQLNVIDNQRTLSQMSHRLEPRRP
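Fluorescence exchange assay: 100 nM EPAC2 with 250 nM RAP1B-BODIPY-GDP and 50 uM GDP; compounds tested as a concentration-titration series (qHTS). Loss of Rap1-bound BODIPY-GDP fluorescence read at 480/540 nm; data normalized to 6.5 mM cAMP.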
EPAC2 antagonist: antagonists of human EPAC2; Q8WZA2; EPAC2 GEF exchange of Rap1B-BODIPY-GDP, fluorescence; actives 0.18% (n = 360,000); Potency, µM (series often up to 114 µM), actives largely listed as inhibitors; note: nearly all actives have a fitted effect of over 45% in size
Numbers stand for hits; – = inactive; ? = inconclusive; · = no result shown; ! = not active in a repeat; [ ] = another dose, or the depositor's remark. Calls come from the whole dose curve; as a rule, active = well fitted curve in the direction sought with a large enough effect; inconclusive = small, poorly fitted or top-dose-only effect, or another doubt; inactive = no such curve, though single readings can be large; an effect the other way counts as inactive or inconclusive.

SMILES | BRCA1 expr up | EPAC1 ag | RGS4 inh | EPAC1 antag | EPAC2 ag | EPAC2 antagonist
COc1ccc(/C=N/Nc2ccc(C(=O)O)cc2)cc1OC | – | – | – | – | – | –
Cc1cc(S(=O)(=O)NC[C@H]2O[C@@H](n3ccc(N)nc3=O)[C@H](O)[C@@H]2O)c(C)s1 | – | – | · | – | – | –
COc1ccccc1CC(=O)Nc1ccc(S(=O)(=O)N2CCN(C)CC2)cc1 | – | – | – | – | – | –
NC(=O)C1CC(=O)N(c2ccc(OCc3ccc(Cl)cc3Cl)cc2)C1 (configuration not stated) | – | – | – | – | – | –
Cc1csc(SCc2nnc(-c3ccc(Cl)cc3)o2)n1 | 7.08µM | – | – | – | – | –
COc1cc(NC(=S)Nc2ccc3c(c2)OCCO3)cc(OC)c1OC | – | – | – | – | – | –
COc1cccc(-c2cc(C(=O)N3CCCCCC3)no2)c1 | ? | – | – | – | – | –
O=C(NS(=O)(=O)c1ccc2ccc(S(=O)(=O)NCCSc3ccccc3)cc2c1)c1cccc2ccccc12 | – | – | · | 56.2µM | – | ?
O=c1oc2ccccc2n1CSC1=NCCS1 | – | – | – | – | – | –
Cc1cc(C)n(-c2ccc(C(=O)NC3=NCCS3)cc2)n1 | 11µM | – | – | – | – | –
Clc1ccc(OCCOCCNCc2ccccc2)cc1Cl | – | – | – | – | – | –
CCOC(=O)c1cc(-c2ccc(C)cc2)nn1Cc1ccccc1 | 10µM | · | – | · | · | ·
FC(F)(F)c1cccc(CN2CCN(c3ncccn3)CC2)c1 | – | – | – | – | – | –
O=C(CSc1ncccn1)Nc1ccc2[nH]c(=O)[nH]c2c1 | – | – | – | – | – | –
O=C1/C(=C/Nc2ccc3c(c2)OCO3)CCc2ccccc21 | ? | – | ? | – | ? | –
CC(C)CCNC(=O)c1ccc2c(c1)ncn2C1CCCC1 | 7.08µM | – | – | – | – | –
COc1ccc(-n2nnnc2SCC(=O)c2ccc(O)c(O)c2)cc1 | – | – | – | 44.7µM | – | –
Cc1c(C)c2ccc(OCC(=O)Nc3ccc(S(N)(=O)=O)cc3)c(C)c2oc1=O | – | – | – | 71µM | – | –
N[C@H](Cc1c[nH]c2ccccc12)C(=O)O | · | · | 21.2µM | · | · | ·
CCc1oc2ccccc2c1C(=O)c1cc(Br)c(O)c(Br)c1 | – | – | – | ? | – | 10µM
Cc1c(C(=O)O)cccc1-c1ccc(C=O)o1 | 7.94µM | – | – | – | – | –
Oc1ccc(N=Nc2ccccc2)cc1 | 8.9µM | – | – | – | – | –
O=C(NC1CCCCC1)c1ccc(-c2ccccc2)cc1 | 2.24µM | – | – | – | – | –
O=C(c1cc(-c2ccc(Cl)cc2)on1)N1CCOCC1 | – | – | – | – | – | –
CCN1C(=O)[C@H]2[C@H]3CN=C(SC)N3[C@@](C)(C(=O)OC)[C@H]2C1=O | – | – | – | – | – | –
SMILES | BRCA1 expr up | EPAC1 ag | RGS4 inh | EPAC1 antag | EPAC2 ag | EPAC2 antagonist
O=[N+]([O-])c1ccc(COc2ccc(CN3CCCCC3)cc2)cc1 | 7.9µM | – | – | ? | – | –
O=C(NC1=NCCS1)c1ccccc1Br | – | – | – | – | – | –
C(=C\c1ccccc1)/C=N/Nc1nc2ccccc2s1 | 7.9µM | – | – | – | – | –
CCOC(=O)c1cc2c(nc1N)CCCC2 | – | – | – | – | – | –
Cc1ccc(CSc2ccc(-c3ccco3)nn2)cc1 | 3.55µM | – | – | – | – | –
Cc1cccn2c(=O)c3cc(C#N)c(=NC(=O)c4ccco4)n(Cc4ccco4)c3nc12 | – | – | – | – | – | –
COC(=O)c1ccc(N=Nc2ccccc2)cc1 | 10µM | – | – | – | – | –
Cc1cccc(CSc2cn(CC(=O)N3CCOCC3)c3ccccc23)c1 | 3.55µM | – | – | – | – | –
O=C(N/N=C/C1CC2CCC1C2)C1CC1 (configuration not stated) | – | – | – | – | – | –
COc1ccc(-c2nc(C#N)c(N3CCCCCC3)o2)cc1 | – | – | – | – | – | –
CC(C)Cn1c(N)c(C(=O)NCC2CCCO2)c2nc3ccccc3nc21 (configuration not stated) | – | – | –[11.4 µM] | 50µM | – | –
CCCCCCCCCC(=O)OCC(CO)OC(=O)CCCCCCCCC (configuration not stated) | · | · | 26.7µM | · | · | ·
COCCN(C(=O)Cc1cccs1)c1nnc(-c2cccnc2)s1 | – | – | – | – | – | –
Clc1ccc(OCCCCCN2CCCC2)c(Br)c1 | – | – | – | – | – | –
Cc1ccccc1C(=O)NNC(=O)c1ccncc1 | – | – | – | – | – | –
COc1ccccc1N1CCN(C(=O)C2CCCN(c3ncnc4c3nc3n4CCCCC3)C2)CC1 (configuration not stated) | – | – | – | – | – | –
COc1cc(/C=N/N=C2/NC(=O)C(CC(=O)O)S2)ccc1OCc1cccc(Cl)c1 (configuration not stated) | 11µM | – | – | – | – | –
COc1ccc(C(=O)O/N=C(\N)c2ccc(OC)c(OC)c2)c(OC)c1 | – | – | – | – | – | –
COc1ccc(Cl)cc1C(=O)NC1=NCCS1 | – | – | – | – | – | –
CC(OC(=O)c1ccc(O)cc1)C(=O)Nc1nc(-c2ccccc2)cs1 (configuration not stated) | – | – | – | – | – | –
O=C(Nc1ccon1)c1ccc(N2CCCCC2)c([N+](=O)[O-])c1 | 12.6µM | – | –[11.4 µM] | – | – | –
Oc1cc2ccccc2cc1-c1n[nH]c(=S)o1 | – | – | – | 79µM | – | –
O=c1oc2ccccc2nc1/C=C(O)/C=C\c1ccccc1 | – | – | – | – | 63.1µM | –
CN(c1ccccc1)c1ccc(/C=C(\CCC(=O)O)c2nc3ccccc3s2)cc1[N+](=O)[O-] | – | – | ? | ? | – | 79µM
Clc1cccc(CSc2ccc(-c3ccco3)nn2)c1 | – | – | – | – | – | –
Cc1ccc(O)c(NC(=O)c2ccc3c(c2)C(=O)N(CC(C)C)C3=O)c1 | 7.9µM | – | – | – | – | –
CC(C)(Sc1ccc(CCN(CCCCC2CCCCC2)C(=O)NC2CCCCC2)cc1)C(=O)O | – | – | 26.7µM! | – | – | 56.2µM
Cc1c(CC(=O)N[C@@H](C)C(=O)O)c(=O)oc2cc3c(cc12)CCC(C)(C)O3 | – | – | – | – | – | –
